According to ChEMBL document CHEMBL3988442, “University of Dundee, Small-Polar-MMV Screening Library” (2021):

Columns and labels:
[1] = molecular target: T1, Aspartate--tRNA(Asp/Asn) ligase (Mycobacterium tuberculosis (strain ATCC 25618 / H37Rv)) (UniProt P9WFW3); test: Assay for Asp RNA synthetase-1 from Mycobacterium tuberculosis; assay type: functional; design: scale not given: direction of the effect not stated beside the values; conditions: 30 µM; further: in the data most compounds retested in dose-response had high values
T1 sequence (whole entry): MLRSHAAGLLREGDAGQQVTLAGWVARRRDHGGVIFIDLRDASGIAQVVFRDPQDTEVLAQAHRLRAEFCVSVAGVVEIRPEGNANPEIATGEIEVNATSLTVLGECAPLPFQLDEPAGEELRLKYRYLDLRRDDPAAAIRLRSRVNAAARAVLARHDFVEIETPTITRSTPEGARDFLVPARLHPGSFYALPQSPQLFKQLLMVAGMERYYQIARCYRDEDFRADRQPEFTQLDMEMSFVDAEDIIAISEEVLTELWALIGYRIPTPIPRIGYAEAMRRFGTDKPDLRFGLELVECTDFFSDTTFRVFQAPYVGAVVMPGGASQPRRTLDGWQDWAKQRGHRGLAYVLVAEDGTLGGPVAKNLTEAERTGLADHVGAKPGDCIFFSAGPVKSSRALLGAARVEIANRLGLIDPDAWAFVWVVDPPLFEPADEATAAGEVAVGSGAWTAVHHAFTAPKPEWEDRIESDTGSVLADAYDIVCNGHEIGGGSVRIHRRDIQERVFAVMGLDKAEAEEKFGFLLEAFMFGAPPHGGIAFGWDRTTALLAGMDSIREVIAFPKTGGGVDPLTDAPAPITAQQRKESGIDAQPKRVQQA

[2] = molecular target: Shiga toxin 2 (Escherichia coli O157:H7) (UniProt P09385+P09386); test: E. coli 0.157:H7 Shiga Toxin SOP - stx2 screening assay; assay type: functional; design: scale not given: direction of the effect not stated beside the values; conditions: 30 µM

Structure (SMILES) | Percent Effect [1] [%] | Percent Effect [2] [%]
O=C(c1cccnc1)N1CCn2nnc(COc3cccnc3)c2C1 | 6.79 | -23.3
c1ccc(-c2nnn3c2COC(CNCC2CCOCC2)C3)cc1 (centres undefined) | 2.63 | -21.1
NCc1cnn(-c2ccccc2C(=O)NCc2ccncc2)c1 | -3.11 | 13.2
CC(=O)NCCc1cc(N2CCN(C(C)=O)CC2)nc(C2CC2)n1 | -3.2 | -16
OCCOc1nc(-c2ccccc2Cl)no1 | -8.6 | -16.2
CCN(Cc1ccc2c(c1)OCCO2)S(=O)(=O)N(C)C(C)C | -0.607 | 9.34
Cn1nc2c(cc1=O)CN(Cc1nc(C(C)(C)C)no1)CC2 | 50.6 | 0.187
CN(Cc1nccn1CC(F)(F)F)C(=O)c1ccc(F)cc1F | 1.98 | 9.03
COc1cc(CNCc2c(C)nn(C)c2N(C)C)ccn1 | 3.75 | 13
Cc1ccc(CNC(c2ccccc2)c2nccn2C)cc1C (centres undefined) | 1.11 | 14.8
O=C1CO[C@@H]2CN(CC3CCOCC3)C[C@H]2N1CC1CC1 | 14.8 | 5.99
Cc1csc(N2CCCN(Cc3noc(C)n3)CC2)n1 | 1.56 | -19.8
CS(=O)(=O)N[C@@H]1CN(C(=O)c2ccccn2)[C@@H]2CCCO[C@@H]21 | -4.14 | 3.94
CN(C)CCN1CCO[C@@H]2CN(C(=O)c3cccs3)CC[C@@H]2C1 | 0.229 | 4.93
NC(=O)N1CCC2(CCN(Cc3cccc(F)c3)CC2)CC1 | -3.39 | -34.5
CCOC(=O)CN1CCC2(CC1)CC(=O)c1ccc(OC)cc1O2 | -2.78 | 10.6
COc1ccc(NC(=O)Cn2nc(C)ccc2=O)cc1OC | -0.697 | -5.66
